BJeLR lethal = BJeLR cell viability loss. BJeLR (HRASV12) viability, CellTiter-Glo ATP luminescence, 48 h. 0.17% of 300,000 active. inhibition, % (no concentration beside the values); in the data active means inhibition above about 50%
ugtP null kill = compounds lethal to S. aureus RN4220 ugtP deletion mutant; OD600 growth, 16 h; growth inhibition, % (test concentration not listed); 0.54% of 330,000 active; in the data active means growth inhibition above about 68%
Sa RN4220 lethal = S. aureus RN4220 growth inhibition. OD600, 16 h. inhibition, % (test concentration not listed). 0.33% of 330,000 active. AID 1259311; in the data active means inhibition above about 85%
Of the large screens only hits and unclear results are named; the others gave an inactive call. A selection: hits, their analogues and other compounds. The true share with any hit is near 0.65%.

COc1ccccc1/C=C1\SC(=S)N(NS(=O)(=O)c2ccccc2)C1=O	Sa RN4220 lethal 88
Cn1c(/C=N/Nc2nc3ccccc3[nH]2)nc2ccccc21	none (no result: ugtP null kill, Sa RN4220 lethal)
CS(=O)(=O)N(CC(=O)NCCSCc1ccccc1Cl)c1ccc(F)cc1	none
NC1=NC[C@@H](CC2CCCCC2)N1CCc1cc(C(F)(F)F)cc(C(F)(F)F)c1	ugtP null kill 100, Sa RN4220 lethal 100 (no result: BJeLR lethal)
C/C(CCc1oc2ccc(Cl)cc2c1-c1ccc(C)o1)=N\O	none (no result: ugtP null kill, Sa RN4220 lethal)
CC(=O)Nc1nnc(SCC(=O)Nc2nc(C)cs2)s1	none
CCCNC(=O)Cn1cc(S(=O)(=O)N2CCCC2)c(S(=O)(=O)N2CCCC2)c1	none
Cc1cc(NS(=O)(=O)c2ccc(CC(C)C)cc2)no1	none
COc1ccc(OCC(=O)NCCC2=CCCCC2)c([N+](=O)[O-])c1	none
CCCCCc1ccc(OCCCC[n+]2ccccc2)c(CCCCC)c1	Sa RN4220 lethal 101
Cc1cc2nc3ccc(=[N+](C)C)cc-3sc2cc1N	BJeLR lethal 57
COc1cccc(C2C(C(=O)c3cc4ccccc4o3)=C(O)C(=O)N2c2cc(C)on2)c1OC (stereo not given)	none
COc1cccc(COc2cc3ccccc3nc2C)c1	none
CCc1cc(C(=O)OC)c(NC(=O)c2ccoc2C)s1	none
Cc1cc(NCCCN2CCOCC2)n2ncc(-c3ccc(Cl)cc3)c2n1	none
CCCCOC1(c2ccccc2)OC(=O)c2ccccc21 (stereo not given)	none
CCOc1ccc2nc(SC3CC(=O)N(c4cccc(OC)c4)C3=O)sc2c1 (stereo not given)	none
O=[N+]([O-])c1cnc(Sc2ccncn2)s1	BJeLR lethal 62, ugtP null kill 100
O=C(NN=C1C(=O)c2cccc3cccc1c23)c1ccc(Cl)cc1	ugtP null kill 92, Sa RN4220 lethal 97 (no result: BJeLR lethal)
C#CC[N+]1(CC#Cc2ccccc2)CCCC1	none
CCCCOc1ccc2ccccc2c1C=O	none
Cc1ccc(/C=C2/C(=O)ON=C2c2ccccc2)o1	BJeLR lethal 51
C=CCOc1ccc(-c2n[nH]c(=S)o2)cc1	none (no result: BJeLR lethal)
CCOc1ccc(NS(=O)(=O)c2cc(NC(=O)c3ccc(C)cc3)ccc2Cl)cc1	ugtP null kill 85
CC(C)c1ccc(NC(=S)Nc2ccc(OC(F)(F)F)cc2)cc1	none
CC(C)(C)CC(=O)Nc1nnc(C(F)(F)F)s1	none
FC(F)(F)Oc1ccc(NC(=S)Nc2ccc(OC(F)(F)F)cc2)cc1	ugtP null kill 92, Sa RN4220 lethal 99
c1ccc(-c2nnc(SCC3CCCCO3)nc2-c2ccccc2)cc1 (stereo not given)	ugtP null kill 94
Cc1ccc(N/N=C2\CS(=O)(=O)N(C)c3ccsc32)cc1	none (no result: ugtP null kill, Sa RN4220 lethal)
Cc1ccc(NN=C2CS(=O)(=O)N(C)c3ccsc32)cc1	Sa RN4220 lethal 99 (no result: BJeLR lethal)
O=C(Nc1ccc(F)cc1)NC1(C(=O)NCc2ccc3c(c2)OCO3)CCCCC1	ugtP null kill 100
CCCCCn1c(=O)c(C(=O)Nc2ccccc2C)c(O)c2ccccc21	none
CC[C@H]1OC(=O)[C@H](C)[C@@H](O[C@H]2C[C@@](C)(OC)[C@@H](O)[C@H](C)O2)[C@H](C)[C@@H](O[C@@H]2O[C@H](C)C[C@H](N(C)C)[C@H]2O)[C@](C)(O)C[C@@H](C)CN(C)[C@H](C)[C@@H](O)[C@]1(C)O	none (no result: ugtP null kill, Sa RN4220 lethal)
COc1cccc2c1C(=O)c1c(O)c3c(c(O)c1C2=O)C[C@@](O)(C(=O)CO)C[C@@H]3O[C@H]1C[C@H](N)[C@@H](O)[C@H](C)O1	BJeLR lethal 74 (no result: ugtP null kill, Sa RN4220 lethal)
CC(C)(C)c1cc(NCCCn2ccnc2)n2ncc(-c3ccccc3)c2n1	ugtP null kill 85
CC(CCc1oc2ccc(Br)cc2c1-c1ccc(C)o1)=NO	ugtP null kill 89 (no result: BJeLR lethal)
Cc1c(CC(=O)O)c(=O)oc2c(C)c3occ(-c4ccc(Br)cc4)c3cc12	none (no result: ugtP null kill, Sa RN4220 lethal)
Cc1[nH][nH]c(=O)c1C(c1c(C)[nH][nH]c1=O)c1cn(Cc2ccc(F)cc2)c2ccccc12	none (no result: BJeLR lethal)
O=C(Cc1ccccc1)NCCn1ccc2ccccc21	none
O=C1CCCN1CC#CCN1CCCC1	none
Cc1ccc(CSCCNC(=O)CN(c2cccc([N+](=O)[O-])c2)S(C)(=O)=O)cc1	none
CC1=CSC2=NC(=O)/C(=C\c3cccn3-c3ccc([N+](=O)[O-])cc3)C(=N)N12	none
CCc1nnc(NC(=O)CSc2nc3c(cc2C#N)CCCC3)s1	none
Cc1cccc(-n2c(O)c(C=Nc3ccc(S(N)(=O)=O)cc3)c(=O)[nH]c2=O)c1	none
CC1CC1C(=O)N(C)CC(=O)Nc1ccc(Cl)c(C(F)(F)F)c1 (stereo not given)	none
CCn1cc(C(=O)O)c(=O)c2cnc(N3CCN(C(=S)NC(=O)c4ccc(F)c(F)c4)CC3)nc21	none
O=C(CCl)N(CCCNC(=O)C(F)(F)F)c1ccc([N+](=O)[O-])cc1	BJeLR lethal 116
